Measurements: PubChem BioAssay AID2551 (National Center for Advancing Translational Sciences (NCATS), 2010)
Among all 310,000 compounds or so, about 17,000 (5.5%) were called active. Inconclusive results (about 11%) are left out. Calls come from the whole dose curve; as a rule, active = well fitted inhibition curve with a large enough effect; inconclusive = small, poorly fitted or top-dose-only effect, or effect the other way; inactive = no such curve, though single readings can be large or run the other way. The list comes from a sample in which actives are over-represented; it also holds similar structures and randomly drawn compounds.

Molecular target: Nuclear receptor ROR-gamma (Mus musculus) (UniProt P51450)
Test: qHTS for inhibitors of ROR gamma transcriptional activity; note: nearly all actives have a fitted effect of over 60% in size
Settings: Drosophila S2 Gal4-RORgamma UAS-luciferase reporter, 20 h; series mostly up to 53.6 µM
Summary of the method: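 Compounds are pin-transferred onto Drosophila Schneider cells expressing a copper-inducible Gal4–ROR gamma transactivation domain fusion. After 1 hr, copper sulfate is added to 700 uM final; luciferase is read 20 hr later.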
% is set by controls: 0 for no effect and ±100 for the full control effect; potency is the fitted concentration of half-maximal effect.

Chain of Nuclear receptor ROR-gamma (Mus musculus) (P51450 whole entry, looked up): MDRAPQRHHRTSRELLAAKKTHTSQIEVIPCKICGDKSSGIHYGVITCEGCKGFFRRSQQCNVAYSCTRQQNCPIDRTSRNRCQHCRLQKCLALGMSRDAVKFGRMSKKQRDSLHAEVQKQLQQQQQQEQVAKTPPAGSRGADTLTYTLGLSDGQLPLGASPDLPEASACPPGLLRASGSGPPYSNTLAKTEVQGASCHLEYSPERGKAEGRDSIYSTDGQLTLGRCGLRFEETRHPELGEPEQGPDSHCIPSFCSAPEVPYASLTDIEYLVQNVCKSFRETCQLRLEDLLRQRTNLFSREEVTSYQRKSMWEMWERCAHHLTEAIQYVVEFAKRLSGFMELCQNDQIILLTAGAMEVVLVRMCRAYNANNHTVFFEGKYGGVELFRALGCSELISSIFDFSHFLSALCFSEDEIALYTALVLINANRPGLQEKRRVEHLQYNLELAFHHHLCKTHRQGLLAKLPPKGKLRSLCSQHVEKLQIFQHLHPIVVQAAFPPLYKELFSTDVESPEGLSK

Potency, active:
COc1ccccc1NC(=O)/C=C/C(N)=O 4.47 µM
Cc1cccc(NC(=S)Nc2ccc(Cl)c(Cl)c2)c1 15.8 µM
COc1ccc(-c2nc(CS(=O)CC(=O)NCc3cccnc3)c(C)o2)cc1OC (stereo not given) 11.2 µM
Fc1cc(F)c2nc(Nc3nc4c(F)cccc4s3)sc2c1 3.98 µM
COc1ccc2c(c1)OC(O)(C(F)(F)C(F)F)CC2=O (stereo not given) 12.6 µM
Cc1ccc(S(=O)(=O)NNC(=S)NC(C)(C)C)cc1 8.91 µM
O=C(NC(=S)N1CCc2ccccc21)c1ccco1 1.41 µM
O=C(N/N=C/c1c[nH]c2ccccc12)c1ccccc1O 5.62 µM
NC(=O)c1c(Nc2nc3c(F)cccc3s2)sc2c1CCCC2 12.6 µM
COc1ccc(C(=O)NC(=S)Nc2ccc(Cl)cn2)cc1OC 7.94 µM
CCOC(=O)c1ccc(NC(=S)Nc2cc(C)cc(C)n2)cc1 2 µM
CCn1c2ccccc2c2cc(NC(=S)N3CCOCC3)ccc21 3.16 µM
Cc1cc(N/N=C\c2ccc(Br)cc2)nc(-n2nc(C)cc2C)n1 0.1 µM
COc1ccc(-c2cn(-c3ccc(OC)cc3)c(=S)[nH]2)cc1 0.398 µM
COc1cccc(C(=O)Nc2nc3ccc(S(C)(=O)=O)cc3s2)c1 7.94 µM
O=C1C=CC(=O)N1c1ccc(N2CCCCC2)cc1 5.62 µM
Cc1ccccc1C(=O)NC(=S)NC1CC1 14.1 µM
O=C1C=C(c2ccc(Cl)cc2)C(=O)N1Nc1ccccc1 7.08 µM
c1c2c(cc3sc(N4CCCCC4)nc13)OCCO2 0.794 µM
CCOc1ccccc1/C=N/Nc1nc2ccccc2o1 6.31 µM

Potency, inactive:
COc1cccc(NC(=O)CSc2nnc(Cc3ccc(OC)c(OC)c3)o2)c1
O=C(NCCCN1CCOCC1)c1cc(-c2ccccc2F)no1
C[N+](C)(C)CCNC(=O)c1cc[n+](Cc2ccccc2)c(/C=N/O)c1
Cc1ccc(C)c(NC(=O)NNC(=O)c2ccc3ccccc3c2O)c1
CC(=O)c1ccc(N2CCN(C(=O)CCNC(=O)Cn3ccc4ccccc4c3=O)CC2)cc1
NC(=O)C1CCN(C(=O)c2ccc3c(=O)n(Cc4cccc(Br)c4)c(=S)[nH]c3c2)CC1
CC1CCN(C(=O)/C(=C\c2ccccc2)NC(=O)c2ccccc2)CC1
CCc1ccc(NC(=O)CN2CCC(C(=O)c3ccc(OC)cc3)CC2)cc1
COc1ccc(-c2csc(N3CCN(Cc4ccc5c(c4)OCO5)CC3)n2)cc1
COc1ccc(C(=O)C2CCCN(C(=O)c3cc(C)on3)C2)cc1F (stereo not given)
CCCCc1ccc(NC(=O)NCc2cccnc2)cc1
Cc1c(C)c(C)c(S(=O)(=O)NCCc2ccccn2)c(C)c1C
c1ccc(-c2cc(-c3nnc4sc(-c5ccccn5)nn34)[nH]n2)cc1
Cc1cccc(N(C(=O)Cn2nnc(-c3ccc(C)o3)n2)C(C(=O)NC2CCCC2)c2ccncc2)c1 (stereo not given)
CNC[C@H](CC1CCCCC1)NC[C@H](NCCC1CCCC1)[C@H](C)O
CCOc1ccc2[nH]c(C(=O)N/N=C/c3cccc(OC)c3OC)cc2c1
CN(C(=O)CC1C(=O)NCCN1Cc1ccc2ccccc2c1)C1CCOCC1 (stereo not given)
CC1(C)C2CCC1(CS(=O)(=O)NCCc1c[nH]c3ccccc13)C(=O)C2 (stereo not given)
NNC(=O)c1ccc(Cl)cc1Cl
O=C(Nc1ccccc1)c1ccco1
Cc1cc(S(=O)(=O)Nc2ccc(C(=O)NCC(c3ccco3)N3CCCC3)cc2)ccc1F (stereo not given)
O=C(CCN1C(=O)C2C3CCC(C3)C2C1=O)Nc1ccc(Cl)cc1Cl (stereo not given)
COc1ccc(CNC(=O)COc2cccnc2[N+](=O)[O-])cc1
Nc1nnnn1CC(=O)N/N=C/c1ccc(-c2cccc(Cl)c2)o1
Cc1cc(C)n(CCNS(=O)(=O)c2ccc(Cl)cc2)n1
COc1ccc(-c2nn(-c3ccccc3)cc2/C=C\C(=O)N2CCOCC2)cc1[N+](=O)[O-]
COc1ccc(OCC(=O)NCCS(=O)(=O)N2CCN(c3ccc(F)cc3)CC2)cc1
COCCOC(=O)C1=C(C)N=c2s/c(=C\c3cccs3)c(=O)n2C1c1cccs1 (stereo not given)
Cc1cc(=O)oc2c(C)c(OCC(=O)NCCN3CCOCC3)ccc12
O=C(O)C1CC=CCC1C(=O)Nc1ccccc1C(=O)N1CCN(c2ccccc2)CC1 (stereo not given)
CC(NC(=O)c1ccc(Cl)cc1)C(=O)N1CCCCC1 (stereo not given)
CCOC(=O)N1CCN(CC(=O)c2c(C)[nH]c3ccccc23)CC1
COc1cccc(NC(=O)c2ccccc2N(Cc2ccccc2)S(C)(=O)=O)c1
CC1CCCCN1C(=O)Cn1c(=O)oc2cc(S(=O)(=O)N3CCCCC3)ccc21 (stereo not given)
COC(=O)c1cc(CNC(=O)CC(C)c2ccccc2)ccc1OC (stereo not given)
CCn1c(C(C)NC(=O)c2ccc(C)cc2)n[nH]c1=S (stereo not given)
COc1cccc(CNc2ncc(-c3ccccc3)n2C)c1
CC(=O)c1nc2ccccc2n1Cc1ccccc1
COC(=O)c1cc(Cl)c(NC(=O)c2ccco2)cc1OC
CC1CC(C)CN(CCOc2cccc3ccccc23)C1 (stereo not given)
COc1ccc(Cl)cc1CSc1ncn[nH]1
CCOC(=O)CNc1nc(Cl)nc(Nc2ccccc2)n1
COc1ccccc1C(=O)OCC(=O)NCCNC(=O)COC(=O)c1ccccc1OC
CC(=O)c1cc(CN2CCC(C(=O)Nc3cccc(-c4cscn4)c3)CC2)cs1
O=C(Nc1cc2ccccc2oc1=O)C1CCCCC1
Cc1ccc(C)c(-n2ccnc2SCC(N)=O)c1
CCCCOc1ccc(-c2nnc(-c3ccco3)o2)cc1
Cc1ccc(-c2csc(NC3OC(=O)c4ccccc43)n2)cc1 (stereo not given)
COc1ccc(-c2cc3n(n2)CCc2nc4ccccc4n2-3)cc1
Cc1cccc(OCC(O)CN2CCN(S(=O)(=O)c3ccc(C)cc3C)CC2)c1 (stereo not given)
O=C(NCCc1ccc(Cl)cc1)c1cccc(N2CCCC2=O)c1
Brc1ccc(/C=N/N2CCN(C3c4ccccc4-c4ccccc43)CC2)s1
O=C(CN1CCN(c2ccc(F)cc2)CC1)Nc1ccccc1
COc1cc(NC(=O)CN2C(=O)NC(C)(c3ccc(OC(F)F)cc3)C2=O)cc(OC)c1OC (stereo not given)
S=C(Nc1ccc(Br)cc1Cl)N1CCC2(CC1)OCCO2
CCn1c(C)cc(=O)cc1-c1ccc(Cl)cc1
Cc1nc(Nc2ccccc2F)c2nnn(Cc3ccccc3Cl)c2n1
COc1ccc(-c2cc(=O)oc3cc(OC(C)C(=O)NCC4CCC(C(=O)O)CC4)ccc23)cc1 (stereo not given)
CCCc1[nH]nc2c1C(c1ccc(OC(=O)c3ccco3)cc1)C(C#N)=C(N)O2 (stereo not given)
CCc1nn(CCCC(=O)Nc2ccc(C)c(C)c2)c(=O)c2cc3occc3n12
COc1ccc(-n2ncc3c2CC(C)(C)CC3NC(=O)CCc2c(C)nn(C)c2C)cc1 (stereo not given)
O=C(CN1CCN(c2ccc(F)cc2)CC1)Nc1cccc(C(F)(F)F)c1
O=C(Nc1ccn(Cc2ccccc2)n1)c1cccc(F)c1
CC(=O)OCC(=O)[C@@]1(O)CCC2C3CCC4=CC(=O)CC[C@@]4(C)[C@]3(F)C(O)C[C@]21C (stereo not given in full)
COc1cccc(NC(=O)CC2C(=O)NCCN2C(=S)Nc2ccc(F)cc2)c1 (stereo not given)
CC1C(=O)Nc2ccc(S(=O)(=O)N3CCN(c4ccccc4F)CC3)cc2NC1=O (stereo not given)
Clc1ccc(-c2ncc3ccccn23)c(Cl)c1
CCOC(=O)C1=C(C)c2ccccc2OC1(C)C(=O)OCC (stereo not given)
O=C(N/N=C/c1ccco1)c1ccc(NC(=O)C2CC2)cc1
CCOc1ccc(CN2CCN(Cc3ccc4cc(F)ccc4n3)CC2CCO)cc1 (stereo not given)
Clc1ccc2nc(-c3ccccc3)nc(C(Cl)Cl)c2c1
COc1ccc(C(=O)Nc2ccccc2C(=O)N2CCN(c3ccccc3)CC2)cc1
O=C(Nc1n[nH]c(C(F)(F)F)n1)c1cccs1
COc1ccc(-c2nnc3ccc(SCc4ccccc4)nn23)cc1
Cn1cc(CCC(=O)NC2CC2)c2ccccc21
CC(=O)c1ccc2c(ccc3ccccc32)c1
Cc1cccc([C@@H]2[C@@H]3C(=O)N(Cc4ccccc4)C(=O)[C@@H]3[C@]3(C)C(=O)N(c4ccc(Br)cc4)C(=O)N23)c1

Activity change, negative = inhibition, inactive:
CCCC[C@]12Cc3cc(OC)c(OC)cc3C(O1)C1=C(CC3(CCCCC3)OC1=O)O2 3.02% [at 10 µM]
CC(=O)c1ccc(OC(=O)N2CCOCC2)cc1 -0.265% [at 1.91 µM]
OCC(CO)NC1C[C@](O)(CO)[C@@H](O)[C@H](O)[C@H]1O (stereo not given in full) 4.55% [at 10 µM]
